Measured values from PubChem BioAssay AID1159580 (chemical genetic matrix, 2015).
Among all 5,500 compounds or so, about 2,000 (36%) were called active. Another 18% or so got no clear call; they are omitted. Cut-off read from the data, not from the text of the source: active = normalized growth mostly below about 0.91 (no sharp cut-off); inconclusive = no clear call, values can overlap the other calls; inactive = mostly above about 0.92. Some of the results follow.

Assay: chemical genetic growth profiling, strain panel (AID 1159580);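 note: tested at 20 µM; growth read once vehicle control cultures reached saturation at 30 °C; 1 = growth at the plate median or of vehicle wells; lower values mean less growth of the strain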
Settings: growth OD
[1] = S. cerevisiae deletion strains, locus YGR078C, strain PAC10, active compounds read low
[2] = S. cerevisiae deletion strains, locus YJR075W, strain HOC1, active compounds read low
[3] = S. cerevisiae deletion strains, locus YMR307W, strain GAS1, active compounds read low
[4] = S. cerevisiae deletion strains, locus YNL153C, strain GIM3, active compounds read low
[5] = S. cerevisiae deletion strains, locus YNL322C, strain KRE1, active compounds read low
[6] = S. cerevisiae deletion strains, locus YPL241C, strain CIN2, active compounds read low

Measured: normalized growth

CC(C)(Sc1ccc(CCN(CCCCC2CCCCC2)C(=O)NC2CCCCC2)cc1)C(=O)O
inactive: S. cerevisiae deletion strains, locus YAL040C, strain CLN3, active compounds read low 1.06 | S. cerevisiae deletion strains, locus YCL061C, strain MRC1 (second series), active compounds read low 0.994 | S. cerevisiae deletion strains, locus YDR363W, strain ESC2, active compounds read low 1.01 | S. cerevisiae deletion strains, locus YER002W, strain NOP16, active compounds read low 1.01 | [1] 1.03 | [2] 1.01 | [3] 0.994 | [4] 0.986 | S. cerevisiae deletion strains, locus YNL175C, strain NOP13, active compounds read low 1.01 | S. cerevisiae deletion strains, locus YNL197C, strain WHI3, active compounds read low 1.02 | S. cerevisiae deletion strains, locus YNL224C, strain SQS1, active compounds read low 1 | [5] 0.994 | S. cerevisiae deletion strains, locus YOR083W, strain WHI5 (second series), active compounds read low 0.98 | [6] 1

CC(C)(C)S(=O)(=O)/C(C#N)=C/c1ccc(F)cc1F
inactive: S. cerevisiae deletion strains, locus YAL013W, strain DEP1, active compounds read low 0.995 | S. cerevisiae deletion strains, locus YBR229C, strain ROT2, active compounds read low 0.999 | S. cerevisiae deletion strains, locus YDL101C, strain DUN1, active compounds read low 1 | S. cerevisiae deletion strains, locus YDL134C, strain PPH21, active compounds read low 1.01 | S. cerevisiae deletion strains, locus YDR150W, strain NUM1, active compounds read low 0.947 | S. cerevisiae deletion strains, locus YEL061C, strain CIN8, active compounds read low 1.02 | [1] 0.999 | S. cerevisiae deletion strains, locus YHR030C, strain SLT2, active compounds read low 1.08 | S. cerevisiae deletion strains, locus YHR087W, strain rtc3, active compounds read low 1.01 | S. cerevisiae deletion strains, locus YJL187C, strain SWE1, active compounds read low 1 | S. cerevisiae deletion strains, locus YJR043C, strain POL32, active compounds read low 1.01 | [2] 0.987 | S. cerevisiae deletion strains, locus YKL190W, strain CNB1, active compounds read low 1.02 | S. cerevisiae deletion strains, locus YLR039C, strain RIC1, active compounds read low 0.962 | S. cerevisiae deletion strains, locus YLR058C, strain SHM2 (second series), active compounds read low 0.987 | S. cerevisiae deletion strains, locus YLR085C, strain ARP6, active compounds read low 1.06 | S. cerevisiae deletion strains, locus YLR262C, strain YPT6, active compounds read low 0.954 | S. cerevisiae deletion strains, locus YML094W, strain GIM5, active compounds read low 1.03 | S. cerevisiae deletion strains, locus YMR219W, strain ESC1, active compounds read low 0.989 | S. cerevisiae deletion strains, locus YMR263W, strain SAP30, active compounds read low 0.977 | [3] 1.01 | S. cerevisiae deletion strains, locus YNL128W, strain TEP1, active compounds read low 1.01 | [4] 1.01 | S. cerevisiae deletion strains, locus YNL298W, strain CLA4 (second series), active compounds read low 1.03 | [5] 0.994 | S. cerevisiae deletion strains, locus YNR030W, strain Alg12, active compounds read low 1.01 | S. cerevisiae deletion strains, locus YPL055C, strain LGE1, active compounds read low 0.919 | [6] 1.03 | S. cerevisiae deletion strains, locus YPR135W, strain CTF4, active compounds read low 1.05 | S. cerevisiae strains, strain wild type, active compounds read low 1.03
